The results in this text go back to the supplement of paper PMC13380429.

Values without a mark were called inactive.

The first assay relates to Vero E6 infected with SARS-CoV-2. The experiment in a line: inhibition of SARS-CoV-2 cytopathic effect; higher = more antiviral protection, active = above 15. Conditions: 100 nM; 48 h. In general terms: Damage to the host cells serves as the signal in cytopathic effect assays.
For `C[N+]1(CCCCC[N+]2(C)CCCC2)CCCC1` [pentolinium], the “inhibition of SARS-CoV-2 cytopathic effect” value (“inhibition” below) is 5.22%.
Still for that read-out and setting: to `Cc1[nH]c2ccc(Cl)cc2c1C1=CCNCC1` belongs -0.51%; to `Cc1cc(C)c(CNC(=O)c2cc(-c3ccc(N4CCN(C)CC4)nc3)cc3c2c(C)cn3C(C)C)c(=O)[nH]1`, -3.49%; to `O=C(N[C@H]1CN2CCC1CC2)c1ccc2c(c1)OCCO2`, -0.74%.
Same read-out and setting: the same measure for `CCOC(=O)c1ccc(OC(=O)CCCCCNC(=N)N)cc1` [gabexate]: 1.38%.

Staying with this assay, now noted: 833.33 nM; 48 h.
As for `O=C(O)c1cccnc1C(=O)O` [quinolinic-acid], the “inhibition” value is -1.65%.
As to `CN1C[C@H](CNC(=O)OCc2ccccc2)C[C@@H]2c3cccc4c3c(cn4C)C[C@H]21` [metergoline], the “inhibition” value is -6.12%.
On the same count and under the same terms, to `O=C(Cc1ccc(-c2ccccc2)cc1)Nc1ccccn1` [difenpiramide] belongs 6.97%.
Take `CC(C)C(=O)SCCCCC[C@H](NC(=O)OC(C)(C)C)C(=O)NC12CC3CC(CC(C3)C1)C2`: the “inhibition” value is 2.47%.
The same measure, in the same setting: the same measure for `CC(C)N1Cc2cc(S(C)(=O)=O)ccc2N(CCN2CC=C(c3c[nH]c4cc(F)ccc34)CC2)S1(=O)=O`: 1.15%.
The same measure, in the same setting: to `NC[C@@H](O)CC(=O)O` [aminohydroxybutyric-acid] belongs -2.28%; to `O=C(/C=C/c1cccc(S(=O)(=O)Nc2ccccc2)c1)NO` [belinostat], -13.7%.
Same read-out and setting: the same measure for `NC(=O)c1cccc(N)c1` [3-amino-benzamide]: -1.13%; for `c1ccc(CCCN2CCN(CCOC(c3ccccc3)c3ccccc3)CC2)cc1`: 0.61%; for `O=C(OC(C(F)(F)F)C(F)(F)F)N1CCN(Cc2cccc(Oc3ccccc3)c2)CC1`: 3.51%.
Consider `CN(Cc1ccc(C(C)(C)C)cc1)Cc1cccc2ccccc12` [butenafine], for which the “inhibition” value was 2.62%.
On the same count and under the same terms, to `CC(=O)c1ccc2c(c1)[C@H](NC(=O)c1ccc(F)c(Cl)c1)[C@H](O)C(C)(C)O2` [tonabersat] belongs 1.11%.
Still for that read-out and setting: to `C[C@@]1(c2cc(-c3cncnc3)c(F)cc2F)CCSC(N)=N1` belongs -2%.
On the same count and under the same terms, to `c1ccc2[nH]c(-c3cscn3)nc2c1` [tiabendazole] belongs 0.7%; to `CC1(C)C(=O)NC2=C1C(=O)C(=O)c1ccccc12`, 1.58%.
In the case of `COC[C@H](NC(=O)c1cnc(C)s1)C(=O)N[C@@H](COC)C(=O)N[C@@H](Cc1ccccc1)C(=O)[C@@]1(C)CO1` [oprozomib], the “inhibition” value is 34.5% (active).
The same measure, in the same setting: to `CN(C)C(=O)[C@H](O)[C@H](Cc1ccccc1)NC(=O)c1cc2cc(Cl)ccc2[nH]1` belongs 1.2%; to `CO[C@@H]1[C@H](N(C)C(=O)c2ccccc2)C[C@H]2O[C@]1(C)n1c3ccccc3c3c4c(c5c6ccccc6n2c5c31)C(=O)NC4` [midostaurin], -23.9%.
With `NS(=O)(=O)c1cccc2c1c([N+](=O)[O-])cc1nc(O)c(O)nc12`, the “inhibition” value was 1.7%.
Still for that read-out and setting: the same measure for `CCOC(=O)c1ccc(C#Cc2ccc3c(c2)C(C)(C)CCS3)nc1` [tazarotene]: 3.69%; for `Cc1c(Cl)c(C)[n+]([O-])c(Cl)c1-c1noc(-c2cc(O)c(O)c([N+](=O)[O-])c2)n1` [opicapone]: 0.43%.
Take `CC(=O)OCC(=O)[C@@]1(O)CC[C@H]2[C@@H]3CCC4=CC(=O)CC[C@]4(C)[C@@]3(F)[C@@H](O)C[C@@]21C`: the “inhibition” value was -0.24%.
For the compound `N[C@@H](C(=O)N[C@@H]1C(=O)N2C(C(=O)O)=C(Cl)CC[C@H]12)c1ccccc1` [loracarbef], the “inhibition” value was 1.17%.
Same read-out and setting: the same measure for `Cc1cnc(-c2cnc(NCCNc3ccc(C#N)cn3)nc2-c2ccc(Cl)cc2Cl)[nH]1`: 3.98%; for `CNCCCOc1cc(F)c(-c2c(Cl)nc3ncnn3c2N[C@@H](C)C(F)(F)F)c(F)c1` [cevipabulin]: 6.1%; for `CC(=C(CCO)SSCC1CCCO1)N(C=O)Cc1cnc(C)nc1N` (stereo in doubt) [fursultiamine]: -1.75%.
As to `CC(C)(C)[C@]1(O)CCN2C[C@H]3c4ccccc4CCc4cccc(c43)[C@@H]2C1` [butaclamol], the “inhibition” value is 1.72%.
Same read-out and setting: the same measure for `CCC(=O)OCC(=O)[C@@]1(OC(=O)CC)[C@@H](C)C[C@H]2[C@@H]3CCC4=CC(=O)C=C[C@]4(C)[C@@]3(Cl)[C@@H](O)C[C@@]21C` [beclomethasone-dipropionate]: -9.54%; for `C/N=C(/NC#N)NCCSCc1csc(NC(=N)N)n1` [tiotidine]: -3.05%; for `CCCNC(=O)N1N=C(c2ccc(N)cc2)c2cc3c(cc2C1C)OCO3` (centres undefined): 0.9%.
In the case of `Cc1ncc([N+](=O)[O-])n1CC(C)O` (centres undefined) [secnidazole], the “inhibition” value is -10.4%.
Same read-out and setting: to `CC(=O)Nc1nnc(S(N)(=O)=O)s1` [acetazolamide] belongs -2.21%.
For `CC1(C)C(=O)N(c2ccc(C#N)c(C(F)(F)F)c2)C(=O)N1CCCCO`, the “inhibition” value is 0.45%.
On the same count and under the same terms, the same measure for `CC1(C)[C@@H](O)CC[C@]2(C)[C@H]3C(=O)C=C4[C@@H]5C[C@@](C)(C(=O)O)CC[C@]5(C)CC[C@@]4(C)[C@]3(C)CC[C@@H]12` [enoxolone]: 2.65%; for `C[N+]1(CCCCC[N+]2(C)CCCC2)CCCC1` [pentolinium]: 4.57%.
Same read-out and setting: to `Cc1[nH]c2ccc(Cl)cc2c1C1=CCNCC1` belongs 1.48%; to `Cc1cc(C)c(CNC(=O)c2cc(-c3ccc(N4CCN(C)CC4)nc3)cc3c2c(C)cn3C(C)C)c(=O)[nH]1`, -2.29%.
Same read-out and setting: the same measure for `O=C(N[C@H]1CN2CCC1CC2)c1ccc2c(c1)OCCO2`: -0.26%.
`CCOC(=O)c1ccc(OC(=O)CCCCCNC(=N)N)cc1` [gabexate]: the “inhibition” value was 3.6%.
